In PubChem BioAssay (NCI):
Compounds without any hit were thinned out: in the full panel of roughly 83,000, 20% have a hit.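 The endpoint reported here, percent growth, reads 100 for growth as untreated, 0 for no net growth and -100 for all cells dead.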 Activity calls are given as the source filed them. The calls were made as follows: active = growth percent below 10; inactive = the rest.

Each molecule was assayed on SW-620 colon (assay: NCI-60 one-dose screen, 48 h (100 = growth as untreated, 0 = no growth, -100 = all killed)). Conditions: 10 µM unless noted.

Compound | growth
CC(Br)C(O)c1cc2c(cc1Br)OCO2 (configuration not stated) | 104% (inactive)
OC1CC2c3ccccc3C1c1ccccc12 (configuration not stated) | 108% (inactive)
Cc1cc(C)c(S(=O)(=O)N2CCN(c3cc4c(cc3F)c(=O)c(C(=O)O)cn4C3CC3)CC2)c(C)c1 | 79.8% (inactive)
Cc1cc(Cl)ccc1OC(C)C(=O)Nc1nnc(C2CC2)s1 (configuration not stated) | 103% (inactive)
Cc1sc2nc(CSc3nnc(-c4ccco4)o3)[nH]c(=O)c2c1C | 101% (inactive)
CCCCCCCCCCCCCCCCCCOc1cccc(CCOP(=O)(O)OCC[N+](C)(C)C)c1 | 94.3% (inactive)
C=CCOc1ccc(/C(O)=C2\C(=O)C(=O)N(c3nccs3)C2c2ccccc2F)cc1 (configuration not stated) | 103% (inactive)
CC/C(=C(\c1ccc(O)cc1)c1ccc(OCCN(C)CCN(C)C(=O)CCC(=O)c2c(C)[nH]c(/C=C3\N=C(c4ccc[nH]4)C=C3OC)c2C)cc1)c1ccccc1 | 66.2% (inactive)
Cc1ccc(Oc2nc3ccccc3cc2-c2nnc(Cn3c(COc4ccccc4)nc4ccccc43)o2)cc1 | 18.1% (inactive)
CCOC(=O)c1cc(/C(=N\O)c2cc(OC)c(OC)c(OC)c2)n2cc(C)cc(C)c12 | 13.3% (inactive)
O=c1c2cccc3c(Nc4ccc(F)cc4)ccc(c32)c2nc3ccccc3n12 | 88% (inactive)
C=C1C(=O)O[C@H]2[C@H]1CC/C(COC(=O)NCc1cc(OC)c(OC)c(OC)c1)=C\CC[C@@]1(C)O[C@@H]21 | 15.6% (inactive)
Cc1cc(C(=O)O)c(N)c(C)n1 | 106% (inactive)
Cc1ccc(Nc2ncnc3c2sc2ncccc23)cc1 | 99.8% (inactive)
O=C1CCC(=O)N1Cc1ccccc1 | 100% (inactive)
O=C(Nc1ccc(I)cc1)c1cccc([N+](=O)[O-])c1O | 21.7% (inactive)

Compound | growth
COc1cc(NC(=O)CCl)ccc(=O)c1 | 69.8% (inactive)
COc1ccc(/C=C/c2nc(N3CCOCC3)c3nc(Cl)c(Cl)cc3n2)cc1OC | 109% (inactive)
CCCCCCCC/C=C\CCCCCCCCOc1ccccc1CCOP(=O)(O)OCC[N+](C)(C)C | 67.8% (inactive)
COC(=O)c1ccc(C)cc1 | 101% (inactive)
COc1ccc(/C(=N/O)c2cc(OC)c(OC)c(OC)c2)c(OC)c1N | 17.4% (inactive)
COc1ccc(C2CC(=O)Nc3c2c(C)nn3-c2nc3ccccc3[nH]2)cc1OC (configuration not stated) | 78.3% (inactive)
C=C1C(=O)O[C@H]2[C@H]1CC/C(COC(=O)NCCc1cccc(OC)c1)=C\CC[C@@]1(C)O[C@@H]21 | -10.8% (active)
COc1ccc(-c2cn[nH]c2-c2cc(OC)c3c(c2)OCCO3)cc1 | 25.5% (inactive)
CCN(Cc1ccccc1)c1ccc(SC#N)cc1 | 83.8% (inactive)
Cc1ccc2c(c1)C(C)Cc1c(ncnc1-n1cnc3ccccc31)N2C (configuration not stated) | 21.6% (inactive)
Cc1nc2sccn2c1-c1csc(Nc2ccccc2Cl)n1 | 33.1% (inactive)
C=CCc1cc(Cl)cc2c(OC(C)=O)c(C(C)=O)c(-c3ccccc3)nc12 | 107% (inactive)
Cc1nc2scc(-c3ccccc3)n2c(=O)c1CCO | 101% (inactive)
COc1ccc(/C=C\c2cc(OC)c(OC)c(OC)c2)c(NS(=O)(=O)c2ccc(C(C)(C)C)cc2)c1O | 31.7% (inactive)
CC1CCc2c(sc(NC(=O)CSc3nnc4ccccn34)c2C(N)=O)C1 (configuration not stated) | 109% (inactive)
COc1ccc2c(c1)C=CC(C#N)N2C(=O)c1ccccc1 (configuration not stated) | 21.6% (inactive)
